From PubChem BioAssay (EPA / NIEHS)
Activity calls are given as the source filed them. How the source made its calls: active means hit-call score of the fitted dose curve at least 0.9, where 1 is the maximum; inactive means score below 0.9.

Legend:
[1] = read-out: Matrix Metallopeptidase 1 (MMP1), MMP1 (gene 4312); experiment: BSK_hDFCGF_MMP1: BioMAP Diversity Plus: hDFCGF Assay for Matrix Metallopeptidase 1 (MMP1) Biomarker Activity (AID 2283064); conditions: primary human foreskin fibroblasts; actives raise or lower the signal
Procedure, shortened: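 ELISA read-out of MMP1 from human foreskin fibroblasts (primary skin cells), 24 h post-dose. Gain or loss of signal was fitted bidirectionally versus DMSO negative control; cytotoxicity was checked by SRB in parallel cultures.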

[2] = read-out: Vascular cell adhesion molecule 1 (VCAM1), VCAM1 (gene 7412); experiment: BSK_hDFCGF_VCAM1: BioMAP Diversity Plus: hDFCGF Assay for Vascular cell adhesion molecule 1 (VCAM1) Biomarker Activity (AID 2283065); conditions: primary human foreskin fibroblasts; actives raise or lower the signal
Procedure, shortened: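 ELISA readout of VCAM-1 on human dermal fibroblast primary cultures, 24 h after chemical exposure. Gain or loss of signal fitted in both directions against DMSO baseline.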

[3] = read-out: Plasminogen activator inhibitor-1 (PAI1), SERPINE1 (gene 5054); experiment: BSK_hDFCGF_PAI1: BioMAP Diversity Plus: hDFCGF Assay for Plasminogen activator inhibitor-1 (PAI1) Biomarker Activity (AID 2283066); conditions: primary human foreskin fibroblasts; actives raise or lower the signal
Procedure, shortened: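 Human skin fibroblast cultures receive chemical for 24 h before PAI-1 is measured by ELISA; signal changes are fitted bidirectionally against DMSO-treated wells.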

[4] = read-out: Intercellular Adhesion Molecule 1 (ICAM1), ICAM1 (gene 3383); experiment: BSK_KF3CT_ICAM1: BioMAP Diversity Plus: KF3CT Assay for Intercellular Adhesion Molecule 1 (ICAM1) Biomarker Activity (AID 2283067); conditions: primary human keratinocytes with fibroblasts; actives raise or lower the signal
Procedure, shortened: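 Cell-surface ICAM-1 was measured by ELISA 24 h after dosing primary human skin keratinocytes co-cultured with fibroblasts. Parallel SRB staining tracked overt cytotoxicity. Gain or loss of signal was fitted relative to DMSO.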

[5] = read-out: Interferon-gamma inducible Protein 10 (IP10), CXCL10 (gene 3627); experiment: BSK_KF3CT_IP10: BioMAP Diversity Plus: KF3CT Assay for Interferon-gamma inducible Protein 10 (IP10) Biomarker Activity (AID 2283068); conditions: primary human keratinocytes with fibroblasts; actives raise or lower the signal
Procedure, shortened: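 Signal is secreted/surface IP-10 by ELISA in a human primary skin co-culture of keratinocytes and foreskin fibroblasts, taken 24 h post-dosing; DMSO served as negative control.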

[6] = BSK_KF3CT_SRB: Viability Assessment in the BioMAP Diversity Plus: KF3CT Assay (AID 2283069); conditions: primary human keratinocytes with fibroblasts;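 further: total protein by sulforhodamine B staining as a cytotoxicity measure; read 24 h after compound addition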
Procedure, shortened: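 SRB read-out at 560 nm (0.1% stain, TCA-fixed cells) gauges overt cytotoxicity in a human skin keratinocyte–fibroblast co-culture 24 h post-dosing. Signal change was fitted bidirectionally relative to DMSO control.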

[7] = read-out: Interleukin-1 alpha (IL1a), IL1A (gene 3552); experiment: BSK_KF3CT_IL1a: BioMAP Diversity Plus: KF3CT Assay for Interleukin-1 alpha (IL1a) Biomarker Activity (AID 2283070); conditions: primary human keratinocytes with fibroblasts; actives raise or lower the signal
Procedure, shortened: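 Primary skin co-culture (keratinocytes, foreskin fibroblasts), 24 h exposure; ELISA for IL-1a; bidirectional curve fit vs DMSO.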

[8] = read-out: TIMP metallopeptidase inhibitor 2 (TIMP2), TIMP2 (gene 7077); experiment: BSK_KF3CT_TIMP2: BioMAP Diversity Plus: KF3CT Assay for TIMP metallopeptidase inhibitor 2 (TIMP2) Biomarker Activity (AID 2283071); conditions: primary human keratinocytes with fibroblasts; actives raise or lower the signal
Procedure, shortened: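 Measurements come from ELISA detection of TIMP-2 at 24 hours in a dosed human keratinocyte and foreskin fibroblast co-culture. DMSO serves as negative control and baseline.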

[9] = read-out: Transforming growth factor beta 1 (TGFb1), TGFB1 (gene 7040); experiment: BSK_KF3CT_TGFb1: BioMAP Diversity Plus: KF3CT Assay for Transforming growth factor beta 1 (TGFb1) Biomarker Activity (AID 2283072); conditions: primary human keratinocytes with fibroblasts; actives raise or lower the signal
Procedure, shortened: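 TGF-b1 ELISA on a 24 h dosed co-culture of human keratinocytes and foreskin fibroblasts; cytotoxicity tracked in parallel cultures by SRB staining.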

[10] = read-out: C-C motif chemokine 2 (Homo sapiens) (UniProt P13500); experiment: BSK_KF3CT_MCP1: BioMAP Diversity Plus: KF3CT Assay for Monocyte Chemoattractant Protein 1 (MCP1/CCL2) Biomarker Activity (AID 2283073); conditions: primary human keratinocytes with fibroblasts; actives raise or lower the signal
Procedure, shortened: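 ELISA read-out of MCP-1, 24 h post-dose, in primary human skin keratinocytes co-cultured with fibroblasts. Parallel SRB staining monitors cytotoxicity; changes fitted both directions relative to DMSO.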

[11] = read-out: urokinase plasminogen activator (uPA), PLAU (gene 5328); experiment: BSK_KF3CT_uPA: BioMAP Diversity Plus: KF3CT Assay for urokinase plasminogen activator (uPA) Biomarker Activity (AID 2283075); conditions: primary human keratinocytes with fibroblasts; actives raise or lower the signal
Procedure, shortened: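 Skin co-culture (keratinocytes + foreskin fibroblasts), human primary; 24 h post-dose; uPA by ELISA; gain/loss fit vs DMSO baseline.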

CD40, CD40 (gene 958) = experiment: BSK_LPS_CD40: BioMAP Diversity Plus: LPS Assay for CD40 Biomarker Activity (AID 2283076); conditions: primary human HUVEC with PBMC; actives raise or lower the signal
Procedure, shortened: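 In the LPS system of human endothelial cells with peripheral blood mononuclear cells, CD40 levels were read by ELISA 24 h post-treatment. Signal changes in either direction were fitted against the DMSO baseline, with parallel SRB protein staining.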

[12] = read-out: E-selectin (Homo sapiens) (UniProt P16581); experiment: BSK_LPS_Eselectin: BioMAP Diversity Plus: LPS Assay for Eselectin Biomarker Activity (AID 2283077); conditions: primary human HUVEC with PBMC; actives raise or lower the signal
Procedure, shortened: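 E-selectin ELISA on LPS-stimulated endothelial cell/PBMC co-cultures, read 24 h post-treatment; gains and losses fitted against DMSO. Parallel SRB staining (0.1% SRB after 10% TCA fixation, 560 nm) flags overt cytotoxicity.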

[13] = read-out: Interleukin-8 (IL8), CXCL8 (gene 3576); experiment: BSK_LPS_IL8: BioMAP Diversity Plus: LPS Assay for Interleukin-8 (IL8) Biomarker Activity (AID 2283078); conditions: primary human HUVEC with PBMC; actives raise or lower the signal
Procedure, shortened: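 ELISA read-out of IL-8 after 24 h chemical treatment of LPS-activated endothelial/PBMC human primary co-cultures. Changes either up or down relative to DMSO; overt cytotoxicity checked by sulforhodamine B staining in parallel wells.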

[14] = BSK_LPS_SRB: Viability Assessment in the BioMAP Diversity Plus: LPS Assay (AID 2283079); conditions: primary human HUVEC with PBMC;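 further: total protein by sulforhodamine B absorbance as a cytotoxicity measure; measured one day after compound addition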
Procedure, shortened: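 SRB viability endpoint: cells fixed with 10% TCA, stained with 0.1% SRB, read at 560 nm, 24 h post-dose. HUVEC/PBMC co-culture; signal change in either direction scored relative to DMSO.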

[15] = read-out: Interleukin-1 alpha (IL1a), IL1A (gene 3552); experiment: BSK_LPS_IL1a: BioMAP Diversity Plus: LPS Assay for Interleukin-1 alpha (IL1a) Biomarker Activity (AID 2283080); conditions: primary human HUVEC with PBMC; actives raise or lower the signal
Procedure, shortened: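 Readout is IL-1a level by ELISA, 24 h post-dose, fitted as gain or loss relative to DMSO. System: LPS-activated human primary co-culture of vascular endothelium and peripheral blood mononuclear cells, with parallel SRB total-protein cytotoxicity.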

[16] = read-out: Monocyte Chemoattractant Protein-1 (MCP1), CCL2 (gene 6347); experiment: BSK_LPS_MCP1: BioMAP Diversity Plus: LPS Assay for Monocyte Chemoattractant Protein-1 (MCP1) Biomarker Activity (AID 2283081); conditions: primary human HUVEC with PBMC; actives raise or lower the signal;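 on AC50: secreted MCP-1 protein quantified by ELISA in culture supernatant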
Procedure, shortened: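 Secreted MCP-1 read by ELISA at 24 h post-dosing in an LPS-activated co-culture of endothelial cells with peripheral blood mononuclear cells. Fits run in both directions, DMSO as baseline; parallel SRB staining tracks overt cytotoxicity.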

[17] = BSK_LPS_PGE2: BioMAP Diversity Plus: LPS Assay for Prostaglandin E2 (PGE2) Biomarker Activity (AID 2283082); conditions: primary human HUVEC with PBMC; actives raise or lower the signal
Procedure, shortened: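 Primary human endothelial cells and blood mononuclear cells, co-cultured with LPS, receive test chemical; PGE2 ELISA follows at 24 h, with SRB-stained parallel cultures flagging cytotoxicity.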

[18] = read-out: Macrophage colony-stimulating factor (MCSF), CSF1 (gene 1435); experiment: BSK_LPS_MCSF: BioMAP Diversity Plus: LPS Assay for Macrophage colony-stimulating factor (MCSF) Biomarker Activity (AID 2283083); conditions: primary human HUVEC with PBMC; actives raise or lower the signal
Procedure, shortened: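 Bidirectional fitting against DMSO was applied to M-CSF levels read by ELISA at 24 h post-dose. The system pairs human umbilical vein endothelium with peripheral blood mononuclear cells; parallel SRB staining tracked cytotoxicity.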

[19] = read-out: Matrix Metallopeptidase 9 (MMP9), MMP9 (gene 4318); experiment: BSK_KF3CT_MMP9: BioMAP Diversity Plus: KF3CT Assay for Matrix Metallopeptidase 9 (MMP9) Biomarker Activity (AID 2283074); conditions: primary human keratinocytes with fibroblasts; actives raise or lower the signal;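 on AC50: MMP9 protein level quantified by ELISA in the co-culture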
Procedure, shortened: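 ELISA read-out of MMP-9 at 24 h post-dosing in a co-culture of human skin keratinocytes and foreskin fibroblasts. Gain or loss of signal was fitted in both directions against DMSO.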

E-selectin (Homo sapiens), sequence (P16581 whole entry, looked up): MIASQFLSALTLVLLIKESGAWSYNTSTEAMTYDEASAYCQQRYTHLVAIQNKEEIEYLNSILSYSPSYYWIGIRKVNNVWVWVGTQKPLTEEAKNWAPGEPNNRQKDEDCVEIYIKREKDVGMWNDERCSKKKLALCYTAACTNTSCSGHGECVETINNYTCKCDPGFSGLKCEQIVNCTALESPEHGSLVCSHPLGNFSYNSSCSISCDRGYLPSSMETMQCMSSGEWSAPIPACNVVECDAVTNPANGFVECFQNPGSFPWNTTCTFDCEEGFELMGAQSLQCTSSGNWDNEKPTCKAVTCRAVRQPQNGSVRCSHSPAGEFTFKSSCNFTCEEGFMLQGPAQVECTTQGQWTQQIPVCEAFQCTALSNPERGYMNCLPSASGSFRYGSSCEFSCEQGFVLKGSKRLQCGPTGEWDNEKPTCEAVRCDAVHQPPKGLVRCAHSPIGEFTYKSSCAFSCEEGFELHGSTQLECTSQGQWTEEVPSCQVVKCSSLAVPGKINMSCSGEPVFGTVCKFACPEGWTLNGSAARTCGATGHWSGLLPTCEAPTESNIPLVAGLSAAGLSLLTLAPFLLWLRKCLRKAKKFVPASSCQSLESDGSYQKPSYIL

COCC(=O)N(c1c(C)cccc1C)[C@H](C)C(=O)OC
outcome [1]: inactive
outcome [2]: inactive
outcome [3]: inactive
outcome [4]: inactive
outcome [5]: inactive
outcome [6]: inactive
outcome [7]: inactive
outcome [8]: inactive
outcome [9]: inactive
outcome [10]: inactive
outcome [11]: inactive
outcome (CD40, CD40 (gene 958)): inactive
outcome [12]: inactive
outcome [13]: inactive
outcome [14]: inactive
outcome [15]: inactive
outcome [16]: inactive
outcome [17]: inactive
outcome [18]: inactive

O=S(=O)(C(Cl)(Cl)Cl)C(Cl)(Cl)Cl
AC50 [1]: 2800 nM (active)
AC50 [3]: 1110 nM (active)
AC50 [4]: 2150 nM (active)
AC50 [5]: 2990 nM (active)
AC50 [6]: 2480 nM (active)
AC50 [7]: 1670 nM (active)
AC50 [8]: 2250 nM (active)
outcome [9]: inactive
AC50 [10]: 2370 nM (active)
AC50 [19]: 2220 nM (active)
AC50 [11]: 3520 nM (active)
AC50 (CD40, CD40 (gene 958)): 1510 nM (active)
AC50 [12]: 2400 nM (active)
AC50 [13]: 2880 nM (active)
AC50 [14]: 5310 nM (active)
AC50 [15]: 1600 nM (active)
AC50 [16]: 4150 nM (active)
outcome [17]: inactive
AC50 [18]: 1830 nM (active)

Nc1ccc(N)cc1
outcome [1]: inactive
outcome [2]: inactive
outcome [3]: inactive
outcome [4]: inactive
outcome [5]: inactive
outcome [6]: inactive
outcome [7]: inactive
outcome [8]: inactive
outcome [10]: inactive
outcome [19]: inactive
outcome [11]: inactive
outcome (CD40, CD40 (gene 958)): inactive
outcome [12]: inactive
outcome [13]: inactive
outcome [14]: inactive
outcome [15]: inactive
outcome [16]: inactive
outcome [17]: inactive
outcome [18]: inactive
